56 compounds from ChEMBL document CHEMBL4513216, “Probing the Open Global Health Chemical Diversity Library for Multistage-Active Starting Points for Next-Generation Antimalarials” (ACS Infect Dis, 2020) can be followed below.

Out of some 65,000 compounds screened, about 2,100 (3.2%) showed an effect of 50% or more. The median lay at about -52%. The entries come from a sample that favours strong results as a whole.

The assay deals with Plasmodium falciparum. In words: Screen against P. falciparum Asexual Blood Stage (ABS), at 5uM. The class given is functional, Dd2. Conditions: tested at 5 uM.
For `Cn1ccc2c(cnc3nc(-c4ccncc4)nn32)c1=O`, the INHIBITION is -169%.
For `Cc1cc(Oc2ccccc2C)nc(C2CCCN2)n1` (stereo unspecified) the value was 25.4%; for `O=C(CO)N1CCC(c2cncc(-c3cccc(Cl)c3)n2)CC1`, -122%.
The value for `CC(=O)N1CCc2nc(N3CCCC3)nc(C)c2C1` was 53.8%; that for `Cc1ccnc(N2CCC(NCCOc3ccccc3)CC2)n1` was 13.8%.
The value for `CC(C)CCc1nc(CNCC2CCCN2c2cccnn2)cs1` (stereo unspecified) was 67.4%; that for `N#Cc1ccccc1N1CCN(C(=O)NCC(=O)N2CCCC2)CC1` was -1.82%.
Regarding `O=C(NCCCn1ccnc1)NCC(c1ccco1)N1CCCC1` (stereo unspecified), the INHIBITION is reported as -96.3%.
In the case of `CC(O)CNCc1ccc(OCc2ccc3c(c2)OCCO3)cc1` (stereo unspecified), the INHIBITION was -169%.
`Cc1nc(N2CCCC2)nc2c1CN(C(C)C)CC2`: the INHIBITION is -36.3%.
The value for `Cc1cc2c(cc1Cl)C=CC1(CCN(CC(=O)N3CCCC3)CC1)O2` was 59.9%; that for `Cc1nn(C)c(C)c1C1CCCN1C(=O)c1ccc(N(C)C)nc1` (stereo unspecified) was -54.2%; that for `COc1ccc(C)cc1CN(Cc1nc(C)c(C)o1)C1CCN(C)C1` (stereo unspecified) was 56.2%.
The value for `CN(C)Cc1cc(C2CCCN(S(=O)(=O)c3cccc(Cl)c3)C2)nn1C` (stereo unspecified) was 56.5%; that for `Cc1cnn(CC2CCCN2C(=O)Cc2ccc3c(c2)CCO3)c1` (stereo unspecified) was -48.8%.
As to `O=C(O)c1cc(S(=O)(=O)Nc2ccc(F)cc2F)cc2c1OCCO2`, the INHIBITION is reported as -20.9%.
In the case of `Cc1ccc(C(CNCc2cnn(C(C)C)c2)N2CCOCC2)s1` (stereo unspecified), the INHIBITION is 35.9%.
The value for `Cc1ccc(C(=O)NC2CCN(C(=O)Nc3ccncc3)CC2)o1` was -195%; that for `CN(Cc1ccco1)C[C@@H]1OC[C@H]2CN(Cc3nccs3)CC[C@H]21` was -48.2%.
For the compound `c1cnc2ccc(C[C@@H]3CC[C@H](CN4CCCOCC4)O3)cc2c1`, the INHIBITION amounted to 57.9%.
For `O=C1C[C@@H]2CC[C@H](CN1)N2C(=O)Cc1ccsc1` the value was -114%; for `CC(O)CN1CCC(CN(C)C(=O)NC2CC2)CC1` (stereo unspecified), -50.7%; for `N#Cc1cccc(CN2CCC3(CC2)CC(c2ccncc2)C(=O)N3)c1` (stereo unspecified), -29.8%.
The value for `CCc1cc(N2CCSCC2)n2nc(C)c(C)c2n1` was -90.3%; that for `CN(C)CCNC(=O)c1cc(-c2cnc(N3CCCC3)nc2)cn1C` was -123%; that for `Cc1ccc(C(=O)N2CCC3(CC2)CC(N2CCOCC2)C3)cc1` was -158%.
With `COc1ccc(CCN2CCCC(CN(C)Cc3[nH]cnc3C)C2)cc1` (stereo unspecified), the INHIBITION came out at -4.52%.
The value for `Cc1cc(C(=O)N2CC[C@@]3(O)CCN(S(C)(=O)=O)C[C@H]3C2)c(C)n1C` was -156%.
On to `COc1ccc(C)cc1CN(Cc1ncc(C)o1)C1CCN(C)C1` (stereo unspecified), for which the INHIBITION stood at 38.7%.
The value for `CCCc1cncnc1N1CCC2(CCC(=O)N(CCCO)C2)CC1` was -6.89%.
With `CN(Cc1csc(-c2cnn(C)c2)n1)CC1CCN(CCO)CC1`, the INHIBITION stood at -6.54%.
For `CN(C)Cc1csc(-c2nccn2Cc2ccsc2)c1` the value was 17.1%; for `CC(C)N(CCNc1nc(C2CCCC2)nc2c1cnn2C)C(C)C`, 58.6%.
The value for `COc1cc(CNC2CCN(c3ccccc3)C2)cc(OC)c1OC` (stereo unspecified) was 64.6%; that for `CCN1CCN2CCCN(S(=O)(=O)c3ccc(C)cc3C)C2C1=O` (stereo unspecified) was 64.3%; that for `Cc1nccn1CCC1CCCCN1Cc1cnc(N(C)C)nc1` (stereo unspecified) was 4.12%.
Take `Cc1ccc2nc(C3CCCN3Cc3nnc(C)s3)[nH]c2c1` (stereo unspecified): the INHIBITION is listed as -102%.
For `CSc1ccc(CNC(c2ccc(F)cc2)c2nccn2C)cc1` (stereo unspecified) the value was -107%; for `Cn1ccc2c(NC(=O)Cn3ncc4c(c3=O)CCCC4)cccc21`, -90.4%; for `COc1ccc(-c2cc(N)ccn2)c(OC)c1OC`, -9.16%.
As for `Cc1cc(CN2CCN(C(=O)NC(C)c3cccnc3)CC2)no1` (stereo unspecified), the INHIBITION was 49.7%.
With `c1cnn(CCCO[C@@H]2CC[C@H]3[C@H]2OCCN3CC2CC2)c1`, the INHIBITION was determined as -65.8%.
The value for `CS(=O)(=O)CCNC(=O)c1ccc(-c2ccco2)[nH]c1=O` was -78.3%.
For `CCOCCCC(=O)NCC(c1ccccc1)N1CCc2sccc2C1` (stereo unspecified) the value was -59.8%; for `CS(=O)(=O)CCNC(=O)Nc1sc2ccccc2c1Cl`, -95%.
`Cc1cccc(C)c1Oc1ncccc1CNC(=O)C1(C)CCCNC1` (stereo unspecified): the INHIBITION came out at 56.1%.
The value for `Cc1ccc2c(ccn2CC(=O)NC[C@@H]2CCCN3CCCC[C@H]23)c1` was 49%; that for `c1ccc2c(c1)CCN(c1ncnc3sc4c(c13)CCNC4)C2` was -28.5%; that for `Cc1cc2c(c(-c3cncc(C(=O)N4CCCC4)n3)c1)OC(CN)C2` (stereo unspecified) was 4.12%.
As for `Cc1cccc(Nc2ccc(C3CCN(Cc4ncc[nH]4)CC3)nc2)n1`, the INHIBITION stood at 51.8%.
The value for `CCn1ccc(-c2cc(NCCCOc3ccccc3C)nc(C)n2)n1` was -2.89%; that for `Cc1cnc(N2CCn3c(CN4CCOCC4)nnc3C2)nc1` was -56.3%; that for `O=C(NCCN1CCOCC1)C(OC1CCCC1)c1ccccc1` (stereo unspecified) was -78%.
The value for `CC(C)c1nccc(CN2CCC(O)(CN3CCCCC3)C2)n1` (stereo unspecified) was 32.8%.
The value for `Cc1cc(C)c(CNC(=O)N2CCCC2c2cc(C)on2)c(=O)[nH]1` (stereo unspecified) was -65.3%.
Regarding `Cc1cc(C)c(C(=O)NC(CN2CCCC2)c2ccccc2)c(=O)[nH]1` (stereo unspecified), the INHIBITION is on record as -88.9%.
